Compound activity from PubChem.
NLRP3 yeast inh: NALP3 inhibition in yeast | Yeast reconstituted NLRP3/ASC/caspase-1, beta-gal luminescence, 24 h | inhibition, % at 10 µM | 330,000 compounds, 0.39% hits;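 active means inhibition of 50% or more; inactive means inhibition below 50%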;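 further: plate controls were induced DMSO wells for no effect and uninduced yeast grown without galactose for full effect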
tim23-1 inh: tim23-1 yeast growth inhibition | 330,000 compounds, 1.3% hits | S. cerevisiae tim23-1 growth, BacTiter-Glo luminescence, 24 h | inhibition, % at 20 µM | AID 463212;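 active means growth inhibition of the mutant yeast at or above 50%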;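 further: temperature-sensitive mutant grown at 25 °C; plate controls were DMSO-treated mutant yeast for no effect and medium wells lacking yeast for full effect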
TIM10 inh: TIM10 yeast growth inhibition. S. cerevisiae TIM10 strain growth, BacTiter-Glo luminescence, 24 h. inhibition, % at 10 µM. 330,000 compounds, 1.4% hits;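 active means inhibition of 40% or more at the single tested concentration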;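 further: wild-type TIM10 isogenic control strain grown at permissive 25 °C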
PfHsp90 set2: growth inhibition of yeast expressing Plasmodium Hsp90; S. cerevisiae expressing PfHsp90, BacTiter-Glo ATP, 48 h; yeast lacking PDR1 and PDR3 efflux regulators; inhibition, % at 9.4 µM; 310,000 compounds, 0.32% hits;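 active means every replicate shows inhibition above about 80%, whatever the replicate mean, limit read from the data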;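 further: 0% = DMSO neutral controls and 100% = 20 µM radicicol positive controls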
tim10-1 inh: growth inhibitors of tim10-1 mutant yeast; S. cerevisiae tim10-1 ts strain growth, BacTiter-Glo, 24 h; inhibition, % at 20 µM; 330,000 compounds, 2.2% hits;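 active means inhibition of at least 40%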;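 further: mutant grown at 25 °C; 0% = DMSO wells with yeast and 100% = wells holding no yeast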
SKKanGAS inh: SKKanGAS growth inhibition | S. pyogenes SKKanGAS, kanamycin growth, BacTiter-Glo, 6 h | inhibition, % at 7.5 µM | 300,000 compounds, 1.3% hits | AID 1662;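 active means mean replicate score, as percent of positive control median, at least 50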;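 further: strain carries kanamycin resistance gene driven by streptokinase promoter and grows in 40 µg/ml kanamycin; loss of luminescence reflects streptokinase promoter inhibition or plain growth inhibition; 0% = median of DMSO wells and 100% = positive control at its reference dose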
tim10-1 confirm: tim10-1 yeast growth inhibition, confirmed; S. cerevisiae tim10-1 ts strain growth, BacTiter-Glo, 24 h; 7,400 compounds, 56% hits; inhibition, % at 20 µM; shares compounds with tim10-1 inh;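 active means inhibition of yeast growth at or above a set limit in either of two repeat tests at 20 µM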;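 further: tim10-1 mutant grown at permissive 25 °C to find synthetic lethal compounds; 0% = DMSO yeast wells and 100% = medium wells without yeast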
TIM10 conf: confirmation of TIM10 yeast growth inhibitors; shares compounds with TIM10 inh; S. cerevisiae tim10 strain growth, BacTiter-Glo luminescence, 24 h; inhibition, % at 10 µM; 4,600 compounds, 63% hits; AID 463215;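 active means inhibition of yeast growth at or above a set limit in either of two replicates at 10 µM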;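 further: this counterscreen used the strain with wild-type TIM10; 0% = yeast with DMSO and 100% = medium wells lacking yeast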
Active calls of the source: *; nt = no result given. A selection: hits, their analogues and other compounds. The true share with any hit is near 4.6%.

SMILES	NLRP3 yeast inh	tim23-1 inh	TIM10 inh	PfHsp90 set2	tim10-1 inh	SKKanGAS inh	tim10-1 confirm	TIM10 conf
Cc1ccc(-n2nc(C)c(Sc3ccccc3[N+](=O)[O-])c2N)cc1	18.7	48.2	43.8*	-24.4	43.9*	-1.1	34.5*	33.0*
Cc1nnc(Nc2ccccn2)c2ccccc12	32.4	46.4	84.7*	-20.1	66.3*	-15.3	70.5*	82.6*
Cc1nc(NC(=O)CN2CC(C)OC(C)C2)sc1C(=O)N(C)C (stereo not drawn)	8.5	1.9	14.9	7.0	-8.5	1.7	nt	nt
CC(C)(C)n1nnnc1C(c1ccc(Cl)cc1)N1CCCc2ccccc21 (stereo not drawn)	10.1	45.2	28.2	nt	37.4	11.9	nt	nt
FC(F)(F)c1cccc(NC(=S)NNC(=S)Nc2cccc(C(F)(F)F)c2)c1	13.4	39.9	54.3*	nt	46.9*	100.8*	28.9	53.7*
COc1ccccc1N1CCN(C(=O)c2cc(-c3ccc(Cl)cc3)on2)CC1	-2.3	33.1	48.3*	9.0	46.8*	8.1	31.7*	30.4*
Cc1ccc(CSCC(=O)N2CCN(Cc3ccc4c(c3)OCO4)CC2)cc1	8.6	38.6	41.0*	11.6	56.8*	-2.7	40.5*	-23.8
COC(=O)N1C(=O)[C@](c2ccccc2)(C2CCCCC2)N1C(=O)OC	12.3	48.8	43.5*	3.1	49.0*	9.5	32.3*	39.3*
CCCCCCCCC(=O)N/N=C/c1ccccn1	22.5	23.6	3.4	-11.8	34.3	-9.3	nt	nt
COc1ccc2cc(-c3[nH]ncc3CN3CCCN(c4ccccc4)CC3)ccc2c1	5.3	-5.9	27.9	18.0	36.5	-2.0	nt	nt
Cc1cc(C)n2nc(SCC(=O)Nc3ccc(F)cc3[N+](=O)[O-])nc2n1	13.8	12.6	16.7	2.9	7.9	nt	nt	nt
N/C(Cc1ccc(Cl)cc1Cl)=N\OC(=O)Cc1cccs1	11.4	28.3	49.0*	-61.8	47.5*	-1.0	38.5*	8.0
Cc1ccc(Nc2nc(N)nc(CSc3nc4ccccc4s3)n2)cc1	30.5	40.2	47.4*	2.7	46.8*	9.2	27.8	26.8
Cc1n[nH]c(C)c1Sc1ccccc1[N+](=O)[O-]	4.4	-6.6	6.2	nt	5.7	-3.2	nt	nt
COC(=O)CCCn1c(C)cc(C(=O)CCl)c1C	-77.4	36.2	41.6*	nt	45.4*	-10.3	36.5*	35.5*
C=CCNc1nnc(SC2CC(=O)N(c3ccc(OCCC)cc3)C2=O)s1 (stereo not drawn)	18.9	45.6	67.6*	9.8	63.0*	-6.9	74.0*	69.4*
N#C/C(=C\c1ccccc1)C(=O)NNS(=O)(=O)c1cccc([N+](=O)[O-])c1	13.8	14.3	-0.4	-3.9	2.9	nt	nt	nt
COC(=O)C(C)Sc1nc2ccsc2c(=O)n1Cc1ccccc1 (stereo not drawn)	1.5	13.8	-12.9	-27.3	-6.5	3.9	nt	nt
O=C(Nc1ncc2c(n1)-c1ccccc1CC2)c1cccc(Cl)c1	-4.6	40.1	44.1*	-3.4	48.9*	-13.9	42.9*	22.6
O=C(Nc1nnc(CC2=CCCCC2)s1)c1cccs1	19.3	29.9	72.0*	-9.4	47.4*	8.7	41.8*	-27.1
Cc1sc2ncnc(N3CCN(C(=O)c4ccco4)CC3)c2c1C	8.5	9.7	-3.0	-5.3	13.5	0.8	nt	nt
CC1(C)CC(=O)C2=C(C1)Nc1ccccc1N=C2	3.8	46.0	40.7*	nt	49.4*	4.9	44.2*	33.6*
CCOc1ccc2nc(NC(=O)C3CCCN(S(=O)(=O)c4c(C)noc4C)C3)sc2c1 (stereo not drawn)	20.6	0.4	-0.2	-3.6	0.4	nt	nt	nt
O=c1cc(-c2ccccc2Cl)oc2cccc(O)c12	13.6	7.1	-0.3	-12.0	-16.9	18.5	nt	nt
O=C(COc1ccc(Cl)cc1)NNC(=O)C(=O)NC1CCCCC1	22.0	10.3	8.9	-5.5	-1.6	-3.8	nt	nt
COc1ccc(S(=O)(=O)N2CCC(C(=O)Oc3cccc(C)c3)CC2)cc1OC	49.2	21.0	12.0	12.2	3.4	-0.7	nt	nt
N/C(=N\OC(=O)/C=C/c1ccccc1Cl)c1ccncc1	-37.6	27.1	12.9	-22.5	-7.8	0.4	nt	nt
